# Results from the supplement of paper PMC8728848.
# This excerpt belongs to a sample that is enriched for the strongest signals.
# What was measured:
# Assay in all cases: glycan array binding signal (z-score within array); higher = stronger binding
# Details in all cases: glycan notation: IUPAC condensed, linker removed
# [1] = target: Fuc(a1-2)Gal(b1-3)GlcNAc(b1-2)Man(a1-3)[Fuc(a1-2)Gal(b1-3)GlcNAc(b1-2)Man(a1-6)]Man(b1-4)GlcNAc(b1-4)[Fuc(a1-6)]GlcNAc
# Procedure, shortened: (§1)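 Glycan array data were curated from 3228 arrays in the Consortium for Functional Glycomics database and kept only where the protein sequence was available. Glycan names were converted to IUPAC-condensed notation, and columns mapping to the same glycan were averaged. The binding signal is a within-array Z-score, averaged across arrays of the same protein sequence at different concentrations or buffers and across linkers. Negative Z-scores can be read as non-binding.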
# [2] = target: Fuc(a1-2)Gal(b1-4)[Fuc(a1-3)]GlcNAc(b1-3)GalNAc
# Procedure, shortened: as §1
# [3] = target: Fuc(a1-2)[GalNAc(a1-3)]Gal(b1-4)Glc
# Procedure, shortened: as §1
# [4] = target: Fuc(a1-2)[GalNAc(a1-3)]Gal(b1-4)GlcNAc(b1-2)Man(a1-3)[Fuc(a1-2)[GalNAc(a1-3)]Gal(b1-4)GlcNAc(b1-2)Man(a1-6)]Man(b1-4)GlcNAc(b1-4)GlcNAc
# Procedure, shortened: as §1
# [5] = target: Fuc(a1-2)[GalNAc(a1-3)]Gal(b1-4)GlcNAc(b1-3)Gal(b1-4)GlcNAc
# Procedure, shortened: as §1
# [6] = target: Fuc(a1-2)[GalNAc(a1-3)]Gal(b1-4)GlcNAc(b1-3)Gal(b1-4)GlcNAc(b1-3)Gal(b1-4)GlcNAc
# Procedure, shortened: as §1
# [7] = target: Fuc(a1-2)[GalNAc(a1-3)]Gal(b1-4)[Fuc(a1-3)]GlcNAc(b1-3)GalNAc
# Procedure, shortened: as §1
# [8] = target: Fuc(a1-3)[Gal(b1-4)]GlcNAc(b1-6)[Gal(b1-3)GlcNAc(b1-3)]Gal(b1-4)Glc
# Procedure, shortened: as §1
# [9] = target: Fuc(a1-3)[Gal(b1-4)]GlcNAc6S
# Procedure, shortened: as §1
# Fuc(a1-4)GlcNAc = target: Fuc(a1-4)GlcNAc
# Procedure, shortened: as §1
# [10] = target: Gal(a1-3)Gal(b1-3)GlcNAc(b1-3)GalNAc
# Procedure, shortened: as §1
# Gal(a1-3)GalNAc = target: Gal(a1-3)GalNAc
# Procedure, shortened: as §1
# [11] = target: Gal(b1-3)GalNAc(a1-3)[Fuc(a1-2)]Gal(b1-4)Glc
# Procedure, shortened: as §1
# [12] = target: Gal(b1-3)[Fuc(a1-4)]GlcNAc(b1-2)Man(a1-3)[Gal(b1-3)[Fuc(a1-4)]GlcNAc(b1-2)Man(a1-6)]Man(b1-4)GlcNAc(b1-4)[Fuc(a1-6)]GlcNAc
# Procedure, shortened: as §1
# [13] = target: Gal(b1-3)[Fuc(a1-4)]GlcNAc(b1-3)Gal(b1-3)[Fuc(a1-4)]GlcNAc
# Procedure, shortened: as §1
# [14] = target: Gal(b1-4)GlcNAc(b1-2)Man(a1-3)Man(b1-4)GlcNAc(b1-4)GlcNAc
# Procedure, shortened: as §1
# Gal3S(b1-3)GalNAc = target: Gal3S(b1-3)GalNAc
# Procedure, shortened: as §1
# Gal3S(b1-3)GlcNAc = target: Gal3S(b1-3)GlcNAc
# Procedure, shortened: as §1
# Gal3S(b1-4)Glc6S = target: Gal3S(b1-4)Glc6S
# Procedure, shortened: as §1
# Gal3S(b1-4)GlcNAc = target: Gal3S(b1-4)GlcNAc
# Procedure, shortened: as §1
# [15] = target: GalNAc(a1-3)GalNAc(b1-3)Gal(a1-4)Gal(b1-4)GlcNAc
# Procedure, shortened: as §1
# Glc(a1-4)Glc = target: Glc(a1-4)Glc
# Procedure, shortened: as §1
# Glc(b1-4)Glc = target: Glc(b1-4)Glc
# Procedure, shortened: as §1
# GlcA(b1-3)GlcNAc = target: GlcA(b1-3)GlcNAc
# Procedure, shortened: as §1
# [16] = target: GlcNAc(b1-2)Man(a1-3)[GlcNAc(b1-2)Man(a1-6)]Man(b1-4)GlcNAc(b1-4)GlcNAc
# Procedure, shortened: as §1
# [17] = target: GlcNAc(b1-2)[GlcNAc(b1-6)]Man(a1-6)[GlcNAc(b1-2)Man(a1-3)][GlcNAc(b1-4)]Man(b1-4)GlcNAc(b1-4)GlcNAc
# Procedure, shortened: as §1
# GlcNAc(b1-3)Man = target: GlcNAc(b1-3)Man
# Procedure, shortened: as §1
# [18] = target: GlcNAc6S(b1-3)Gal(b1-4)GlcNAc
# Procedure, shortened: as §1
# [19] = target: Man(a1-3)[Man(a1-6)]Man(a1-6)[Man(a1-3)]Man
# Procedure, shortened: as §1
# [20] = target: Neu5Ac(a2-3)Gal(b1-3)[Neu5Ac(a2-6)]GalNAc
# Procedure, shortened: as §1
binder,measurement,setting,value
Gal 9 (Canis lupus) (protein) MAFSSSQPPYLSPGVPFSGKIQGGLQDGLKITINGTILYCNGTRFAVNFHSGHSDSDIAFHFNPRFEEGGYVVCNTKQKGSWGSEERKMQMPFQMGNPFELCFMVNSCDFKVTVNGSHFTQYSHRVPFHYVDTLSITGAVQLSYISFQSPGVWQSSSAPITQTVIHTVQTTPGQPFPNPIIPPTAYPTPTYPMPFFTSIPGGLYPSKSIIVSGTVLPGAKRFHINLRSGNDIAFHLNPRFNENTVVRNMQINNSWGSEERSLPRKMPFVQGQSFSVWIMCEGHCFKVAVDGEHLFEYYHRLKNLLAINNMEVAGDVQLTHVQT,glycan array binding signal (z-score),[1],-0.285
same,glycan array binding signal (z-score),[2],-0.26
same,glycan array binding signal (z-score),[3],2.88
same,glycan array binding signal (z-score),[4],9.39
same,glycan array binding signal (z-score),[5],5.36
same,glycan array binding signal (z-score),[6],2.68
same,glycan array binding signal (z-score),[7],-0.288
same,glycan array binding signal (z-score),[8],-0.156
same,glycan array binding signal (z-score),[9],-0.337
same,glycan array binding signal (z-score),Fuc(a1-4)GlcNAc,-0.346
same,glycan array binding signal (z-score),[10],0.104
same,glycan array binding signal (z-score),Gal(a1-3)GalNAc,-0.296
same,glycan array binding signal (z-score),[11],3.45
same,glycan array binding signal (z-score),[12],-0.287
same,glycan array binding signal (z-score),[13],-0.315
same,glycan array binding signal (z-score),[14],0.09
same,glycan array binding signal (z-score),Gal3S(b1-3)GalNAc,5.93
same,glycan array binding signal (z-score),Gal3S(b1-3)GlcNAc,0.396
same,glycan array binding signal (z-score),Gal3S(b1-4)Glc6S,3.83
same,glycan array binding signal (z-score),Gal3S(b1-4)GlcNAc,0.222
same,glycan array binding signal (z-score),[15],3.04
same,glycan array binding signal (z-score),Glc(a1-4)Glc,-0.327
same,glycan array binding signal (z-score),Glc(b1-4)Glc,-0.311
same,glycan array binding signal (z-score),GlcA(b1-3)GlcNAc,-0.341
same,glycan array binding signal (z-score),[16],-0.332
same,glycan array binding signal (z-score),[17],-0.338
same,glycan array binding signal (z-score),GlcNAc(b1-3)Man,-0.347
same,glycan array binding signal (z-score),[18],-0.104
same,glycan array binding signal (z-score),[19],-0.346
same,glycan array binding signal (z-score),[20],-0.055
